A selection: hits, their analogues and other compounds. The true share with any hit is near 2.5%.
Dyrk1A ADPGlo: Dyrk1A (rat) kinase inhibition | ADP-Glo luminescence, NFATc1 peptide | 310,000 compounds, 0.43% hits | AID 504441 | Q63470 | inhibition, % at 12.5 µM; in the data active means inhibition above about 50%;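 further: plate controls were vehicle with enzyme for no effect and no enzyme for full effect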
HSF1 inh: HSF1 inhibition. activity change, negative = inhibition, % at 7.5 µM (by protocol). NIH3T3-HGL HSE-luciferase, MG132-induced, luminescence 8 h; hits give low values. 300,000 compounds, 0.77% hits. AID 2098;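 active means more than half of replicate wells show activity change below -50%, luminescence cut by over half; inconclusive means some wells, but at most half, below -50%; inactive means no replicate well below -50%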;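 further: luciferase reports HSF-1 transcriptional activity via heat shock element; 0% = median of DMSO wells and -100% = zero luminescence signal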
aDG glyco up: alpha-DG glycosylation activation; Pro5-aDG cells, alpha-DG glycosylation AlphaScreen (IIH6); 0% Pro5, 100% B10-LARGE cell signal; activation, % at 10 µM; 360,000 compounds, 0.22% hits; AID 624168;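 active means activation of at least 8% versus controls, or a plate z-score of at least 8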;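 further: Pro5 are CHO cells carrying HIG-tagged alpha-DG that lacks glycosylation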
NPR2 activator: GC-B (human) receptor activation; activation, % at 10 µM; P20594; HEK293-GC-B cells, CNP EC30, cGMP TR-FRET; 0% at EC30 CNP, 100% saturating CNP; AID 1920062; 370,000 compounds, 0.11% hits;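 active means activation at 10 µM reaching about 35% in either raw or pattern-adjusted values, limit read from the data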
Target sequence (P20594 whole entry, looked up): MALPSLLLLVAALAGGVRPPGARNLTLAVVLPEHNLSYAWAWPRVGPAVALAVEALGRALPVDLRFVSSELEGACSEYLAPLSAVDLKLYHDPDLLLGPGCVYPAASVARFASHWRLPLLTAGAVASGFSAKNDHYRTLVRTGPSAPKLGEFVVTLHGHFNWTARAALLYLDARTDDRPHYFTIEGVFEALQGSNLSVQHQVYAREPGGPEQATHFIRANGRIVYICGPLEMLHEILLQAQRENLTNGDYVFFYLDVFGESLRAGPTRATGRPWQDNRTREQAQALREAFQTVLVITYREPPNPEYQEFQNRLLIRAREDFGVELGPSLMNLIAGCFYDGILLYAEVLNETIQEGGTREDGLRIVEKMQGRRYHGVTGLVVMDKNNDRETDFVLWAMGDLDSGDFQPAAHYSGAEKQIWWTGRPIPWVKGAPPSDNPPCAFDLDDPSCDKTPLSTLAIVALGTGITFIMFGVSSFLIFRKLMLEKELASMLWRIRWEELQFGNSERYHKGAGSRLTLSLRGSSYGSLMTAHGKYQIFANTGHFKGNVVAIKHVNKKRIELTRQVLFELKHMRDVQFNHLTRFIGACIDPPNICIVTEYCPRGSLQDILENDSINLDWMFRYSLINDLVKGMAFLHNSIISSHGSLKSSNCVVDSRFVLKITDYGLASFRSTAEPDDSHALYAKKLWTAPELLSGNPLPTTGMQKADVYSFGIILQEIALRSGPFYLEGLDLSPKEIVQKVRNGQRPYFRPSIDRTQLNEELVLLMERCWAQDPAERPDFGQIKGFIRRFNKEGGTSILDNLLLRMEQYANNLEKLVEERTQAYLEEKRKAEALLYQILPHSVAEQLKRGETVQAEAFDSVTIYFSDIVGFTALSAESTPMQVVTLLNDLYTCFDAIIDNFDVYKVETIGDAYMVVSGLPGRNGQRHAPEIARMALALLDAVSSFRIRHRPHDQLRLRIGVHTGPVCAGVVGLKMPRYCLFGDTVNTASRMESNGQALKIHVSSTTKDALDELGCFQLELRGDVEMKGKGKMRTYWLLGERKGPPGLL
HSF-1 act: increases HSF-1 driven luciferase reporter signal | NIH3T3-HGL HSF-1 luciferase reporter, MG132, 8 h; 100% = twice DMSO control signal | activation, % at 9 µM | 300,000 compounds, 1.7% hits | AID 504408;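 active means mean replicate activation of at least 50% with a set share of replicates each reaching 50%; inconclusive means only one of those two conditions met; inactive means mean below 50% and too few replicates reaching it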;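 further: 0% = median of the neutral control wells and 100% = twice that signal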
NPR1 activator: GC-A (human) enzyme activation | P16066 | HEK293 GC-A cells, cGMP TR-FRET, EC30 ANP; 0% at EC30 ANP, 100% saturating ANP | activation, % at 10 µM | 370,000 compounds, 0.14% hits; in the data active means activation above about 40%
Starred values were filed as active, the others as inactive; ? = inconclusive; . = no result shown.

SMILES	Dyrk1A ADPGlo	HSF1 inh	aDG glyco up	NPR2 activator	HSF-1 act	NPR1 activator
COc1ccc(CN(CC2CCC(C(=O)O)CC2)C(=S)Nc2cc(Cl)ccc2OC)cc1 (stereo unspecified)	3	266	0	-5	337*	-19
CC(=O)c1nn(-c2cccc(Br)c2)cc1C(=O)c1ccc(Cl)cc1	-3	43	0	-4	84*	-1
COc1cc(C=NNC(=S)Nc2ccc(S(=O)(=O)N3CCCCC3)cc2)cc(OC)c1OC	.	.	0	1	.	2
Cc1cc(OCc2cccc(S(=O)(=O)N3CCOCC3)c2)ccc1Cl	11	.	0	-3	.	1
COc1ccc2[nH]cc(/C=C/C(=O)c3ccccc3)c2c1	14	63	0	-8	113*	0
O=C(Nc1ccc2c(c1)OCO2)N1CCN(c2ccccc2)CC1	2	-5	0	9	1	3
O=C(COc1ccc(Cl)cc1)NCCN1CCCC1	5	1	0	-1	0	1
CCc1cccc(NC(=O)C2CCCN(S(=O)(=O)c3cccs3)C2)c1 (stereo unspecified)	1	-73*	0	0	-79	-6
CCC(C)N(CCNC(=O)c1ccc(NC2=NC3CS(=O)(=O)CC3S2)cc1)Cc1ccco1 (stereo unspecified)	3	-3	0	-1	-1	-3
Cc1nc([N+](=O)[O-])c(N2CCN(Cc3ccccc3)CC2)n1Cc1ccccc1	-3	-1	-1	-2	1	-9
N/C(Cc1ccc(Cl)cc1Cl)=N\OC(=O)c1ccccc1F	4	34	0	-2	68*	-1
Cc1cccc(NC(=O)CCCN2C(=O)c3cccc4cccc(c34)C2=O)c1	0	2	0	-5	0	-7
O=C(OCn1ncc(Cl)c(Cl)c1=O)c1ccccc1Cl	2	-95*	0	33	-95	43*
O=C(Nc1ccc(N2CCOCC2)cc1)c1cc(-c2ccncc2)nc2ccccc12	0	-52*	0	-2	-63	-2
COc1ccc(C(=O)CSc2nc(C)cc(C)n2)cc1C	-1	2	0	-1	8	0
C/C(=N/NC(=O)c1ccc(C)s1)c1cccnc1	6	-7	0	4	-5	-2
COc1ccc(C(=O)O/N=C(\N)c2ccccc2)cc1OC	0	32	0	-5	56*	5
COC(=O)C1(O)CC(CC(C)C)=NN1C(=O)c1ccccc1 (stereo unspecified)	1	99	0	-10	148*	-1
O=C1CCCC/C1=N\Nc1ccc(C2CCCCC2)cc1	.	-56*	.	.	-59	.
Cc1ccc(O)c(NC(=O)c2cc(-c3cccs3)on2)c1	-7	66	0	-1	75*	-3
CCOC(=O)Cn1nc(Cc2ccccc2)c2ccccc2c1=O	12	-8	0	7	1	2
O=C1/C(=C\c2ccc(Br)o2)Cc2ccccc21	6	16	0	-1	59*	-2
Cc1ccc(CNC(=O)CSc2c3c(nc4cc(Cl)ccc24)CCCC3)o1	5	44	1	-4	65*	-12
COc1ccc(C2=CC(=O)CC(c3ccc(F)cc3)C2)cn1 (stereo unspecified)	18	29	0	0	61*	-1
O=C(CCc1ccccc1)Nc1cccc(S(=O)(=O)N2CCOCC2)c1	-8	.	0	0	.	0
SMILES	Dyrk1A ADPGlo	HSF1 inh	aDG glyco up	NPR2 activator	HSF-1 act	NPR1 activator
O=C(O)COc1ccc(-c2nnn(Cc3ccccc3F)n2)cc1	-4	-7	0	5	7	-2
Cc1ccc(-c2csc(NC(=O)c3ccco3)n2)cc1C	8	8	0	-5	62*	21
O=C1NC(Cc2ccc(O)cc2)c2nc3cc(F)c(F)cc3c(=O)n2-c2cc3ccccc3cc21 (stereo unspecified)	.	.	-1	38*	.	-1
CCOC(=O)C1=C(c2ccccc2)c2ccc(OC)cc2N(S(=O)(=O)C(F)(F)F)C1C(=O)OCC (stereo unspecified)	1	.	0	-12	.	-8
COc1ccc(/C(N)=N/OC(=O)CSc2ccccc2)cc1OC	-4	59	0	4	62*	4
Cc1ccc(N2CC(C(=O)N3CCN(c4ccccc4)CC3)CC2=O)cc1 (stereo unspecified)	-4	-1	0	2	2	4
Cc1ccc(NCC(=O)N/N=C\C(Br)=C\c2ccccc2)cc1	-6	110	0	2	145*	5
Brc1ccc(CSc2nnc(-c3ccccn3)n2Cc2ccco2)cc1	1	105	0	-21	145*	-33
COc1ccc(C2/C(=C(/O)c3ccccc3)C(=O)C(=O)N2C)cc1 (stereo unspecified)	4	-2	0	7	-5	-1
C=CCSc1nnc2nc3c(nn12)c1cc(C)ccc1n3CC=C	3	-4	0	51*	3	50*
CC1(CC(=O)N/N=C/c2ccc(OCc3ccc(Cl)cc3Cl)cc2)OCCCO1	-3	31	0	7	54*	2
CCN(CC)CCn1c(NC(=O)c2ccc(Cl)cc2)nc2ccccc21	-16	9	1	-4	9	-6
CCCCn1nnnc1C1(C)CCC(=O)N1Cc1ccc(F)cc1 (stereo unspecified)	.	.	0	3	.	2
NNC(=O)c1sc(-c2ccc(Cl)cc2)cc1N	-5	23	0	-4	26	24
Cc1c(C(=S)Nc2ccccc2)cnn1-c1ccc([N+](=O)[O-])cc1	1	11	1	5	1	-1
COC(=O)C1=NN(C(=O)c2ccc(C)cc2)C(O)(c2ccc(Cl)cc2)C1 (stereo unspecified)	.	120	.	.	147*	.
COC(=O)[C@@]1(Cc2ccccc2)[C@H]2c3cc(C(=O)N4CCCC4)n(CCSCCO)c3C[C@H]2CN1C(=O)c1ccccc1	.	-2	.	.	15	.
O=C(/C=C/c1ccccc1)NC(=S)Nc1ccc(CN2CCOCC2)cc1	3	38	1	3	73*	0
COc1cc(/C=N/OCC(=O)Nc2cc(C)cc(C)c2)ccc1OCc1ccc(Cl)cc1	-5	47	0	4	71*	2
CCC(NC(=O)/C(=C\c1ccc2c(c1)OCO2)NC(C)=O)C(=O)O (stereo unspecified)	-4	27	0	1	59*	2
S=C(Nc1ccc(Nc2ccccc2)cc1)Nc1ccccn1	0	20	9.4*	-3	22	7
O=C(Nc1ccc(Br)cc1Cl)c1ccc2c(=O)n3c(nc2c1)CCC3	13	31	0	-3	55*	4
CCC1Oc2ccc(C)cc2N(Cc2cccc(C)c2)C1=O (stereo unspecified)	3	8	0	-19	54*	-25
Cc1ccn2cc(CSc3ccccc3)nc2c1	0	42	1	-5	53*	7

Assay outcomes as filed in PubChem BioAssay.
